From PubChem BioAssay (NCATS)
Results filed as inconclusive are left out. The source made the active and inactive calls. Calls come from the whole dose curve.

Tests used:
[1] = Primary qHTS for inhibitors of SARS-S pseudo-typed particle cell entry (AID 1479145); note: nearly all actives have a fitted effect of over 45% in size
[2] = Primary qHTS for Huh7 cytotoxicity: counterscreen for inhibitors of MERS-S pseudotyped particle cell entry (AID 1479147)
[3] = Primary qHTS for inhibitors of MERS-S pseudo-typed particle cell entry (AID 1479149); note: nearly all actives have a fitted effect of over 60% in size
[4] = Primary qHTS for Vero E6 cytotoxicity: counterscreen for inhibitors of SARS-S pseudo-typed particle cell entry (AID 1479150)

Measured: Potency

O=C(O)CCC(=O)c1ccc(-c2ccccc2)cc1
inactive: all assays above

CCCCCC1Nc2cc(C(F)(F)F)c(S(N)(=O)=O)cc2S(=O)(=O)N1 (configuration not stated)
inactive: all assays above

Oc1cc(O)c2c(c1)O[C@H](c1ccc(O)c(O)c1)[C@H](O)C2
inactive: all assays above

O=C1OC2(c3ccc(O)cc3Oc3cc(O)ccc32)c2ccccc21
inactive: all assays above

CCOC(=O)c1ccc(NC(=O)CN2CCCCC2)cc1
inactive: all assays above

Cc1c(C(=O)NN2CCCCC2)nn(-c2ccc(Cl)cc2Cl)c1-c1ccc(Cl)cc1
inactive: all assays above

CC(C)(C)NCC(O)COc1cccc2c1CCC(=O)N2 (configuration not stated)
inactive: all assays above

CCCCC1(COC(=O)CCC(=O)O)C(=O)N(c2ccccc2)N(c2ccccc2)C1=O
inactive: all assays above

Cc1ccc(/C=N/n2c(-c3ccccc3)csc2=S)cc1
inactive: all assays above

CCCN(CCC)C(=O)C(CCC(=O)O)NC(=O)c1ccccc1 (configuration not stated)
inactive: all assays above

CC(COc1ccccc1)NC(C)C(O)c1ccc(O)cc1 (configuration not stated)
inactive: all assays above

CN1C(=O)CC(c2ccccc2)C1=O (configuration not stated)
inactive: all assays above

CC1=C(C)C(=O)C(C(CCCCCC(=O)O)c2ccccc2)=C(C)C1=O (configuration not stated)
inactive: all assays above

CO/N=C(/C(=O)N[C@@H]1C(=O)N2C(C(=O)O)=C(Cn3nnc(C)n3)CS[C@H]12)c1csc(N)n1
inactive: all assays above

C[C@H]1C[C@H]2[C@@H]3CCC4=CC(=O)C=C[C@]4(C)[C@H]3C(=O)C[C@]2(C)[C@@]1(O)C(=O)CO
inactive: all assays above

CN(C)[C@@H]1C(=O)C(C(=O)NCN2CCCC2)=C(O)[C@@]2(O)C(=O)C3=C(O)c4c(O)cccc4[C@@](C)(O)C3C[C@@H]12 (some centres not stated)
inactive: all assays above

CCc1cccc2c3c([nH]c12)C(CC)(CC(=O)O)OCC3 (configuration not stated)
inactive: all assays above

Cc1cc(=O)oc2cc(O)ccc12
inactive: all assays above

C=CCOc1ccccc1OCC(O)CNC(C)C (configuration not stated)
inactive: all assays above

CC(C)(C)C(=O)OCOC(=O)[C@@H]1N2C(=O)[C@@H](NC(=O)[C@H](N)c3ccccc3)[C@H]2SC1(C)C
inactive: all assays above

CC(C)(C)C(=O)C(Oc1ccc(Cl)cc1)n1ccnc1 (configuration not stated)
inactive: all assays above

Nc1c2c(nc3ccccc13)CCCC2
inactive: all assays above

CN1CCOC(c2ccccc2)c2ccccc2C1 (configuration not stated)
inactive: all assays above

CC(=O)OC[C@H]1O[C@@](COC(C)=O)(O[C@H]2O[C@H](COC(C)=O)[C@@H](OC(C)=O)[C@H](OC(C)=O)[C@H]2OC(C)=O)[C@@H](OC(C)=O)[C@@H]1OC(C)=O
inactive: all assays above

Cc1ccc(Nc2c(F)cccc2Cl)c(CC(=O)O)c1
inactive: all assays above

CC(C(=O)O)c1ccc(CC2CCCC2=O)cc1 (configuration not stated)
inactive: all assays above

Oc1ccc(C(O)CNCCCCCCNCC(O)c2ccc(O)c(O)c2)cc1O (configuration not stated)
inactive: all assays above

COc1ccc2c(c1)c(CC(=O)OCC(=O)O)c(C)n2C(=O)c1ccc(Cl)cc1
inactive: all assays above

COc1cccc(N(C)C(=S)Oc2ccc3c(c2)CCCC3)n1
inactive: all assays above

CCOc1ccc2nc(S(N)(=O)=O)sc2c1
inactive: all assays above

CC1(C)[C@H](C(=O)O)N2C(=O)C[C@H]2S1(=O)=O
inactive: all assays above

O=c1[nH]cnc2c1ncn2[C@@H]1O[C@H](CO)[C@@H](O)[C@H]1O
inactive: all assays above

Cc1cccc(C)c1NC(=O)C(C)N (configuration not stated)
inactive: all assays above
